In the supplement of paper PMC11732987, “Enantioselective OTUD7B fragment discovery through chemoproteomics screening and high-throughput optimisation” (Communications Chemistry, 2025):

Key:
Assay in all cases: log2 ratio of Biotin-Ahx-Ub-VS probe labelling (fragment/DMSO); higher = less target engagement (more negative = stronger competition), active = hit call of the paper (q ≤ 0.05, log2 ratio ≤ -1)
Settings in all cases: compound concentration: 200 uM; treatment time: 3 h
USP9X = USP9X (UniProt Q93008)
USP9X, sequence (Q93008 whole entry, the tested form may be a part): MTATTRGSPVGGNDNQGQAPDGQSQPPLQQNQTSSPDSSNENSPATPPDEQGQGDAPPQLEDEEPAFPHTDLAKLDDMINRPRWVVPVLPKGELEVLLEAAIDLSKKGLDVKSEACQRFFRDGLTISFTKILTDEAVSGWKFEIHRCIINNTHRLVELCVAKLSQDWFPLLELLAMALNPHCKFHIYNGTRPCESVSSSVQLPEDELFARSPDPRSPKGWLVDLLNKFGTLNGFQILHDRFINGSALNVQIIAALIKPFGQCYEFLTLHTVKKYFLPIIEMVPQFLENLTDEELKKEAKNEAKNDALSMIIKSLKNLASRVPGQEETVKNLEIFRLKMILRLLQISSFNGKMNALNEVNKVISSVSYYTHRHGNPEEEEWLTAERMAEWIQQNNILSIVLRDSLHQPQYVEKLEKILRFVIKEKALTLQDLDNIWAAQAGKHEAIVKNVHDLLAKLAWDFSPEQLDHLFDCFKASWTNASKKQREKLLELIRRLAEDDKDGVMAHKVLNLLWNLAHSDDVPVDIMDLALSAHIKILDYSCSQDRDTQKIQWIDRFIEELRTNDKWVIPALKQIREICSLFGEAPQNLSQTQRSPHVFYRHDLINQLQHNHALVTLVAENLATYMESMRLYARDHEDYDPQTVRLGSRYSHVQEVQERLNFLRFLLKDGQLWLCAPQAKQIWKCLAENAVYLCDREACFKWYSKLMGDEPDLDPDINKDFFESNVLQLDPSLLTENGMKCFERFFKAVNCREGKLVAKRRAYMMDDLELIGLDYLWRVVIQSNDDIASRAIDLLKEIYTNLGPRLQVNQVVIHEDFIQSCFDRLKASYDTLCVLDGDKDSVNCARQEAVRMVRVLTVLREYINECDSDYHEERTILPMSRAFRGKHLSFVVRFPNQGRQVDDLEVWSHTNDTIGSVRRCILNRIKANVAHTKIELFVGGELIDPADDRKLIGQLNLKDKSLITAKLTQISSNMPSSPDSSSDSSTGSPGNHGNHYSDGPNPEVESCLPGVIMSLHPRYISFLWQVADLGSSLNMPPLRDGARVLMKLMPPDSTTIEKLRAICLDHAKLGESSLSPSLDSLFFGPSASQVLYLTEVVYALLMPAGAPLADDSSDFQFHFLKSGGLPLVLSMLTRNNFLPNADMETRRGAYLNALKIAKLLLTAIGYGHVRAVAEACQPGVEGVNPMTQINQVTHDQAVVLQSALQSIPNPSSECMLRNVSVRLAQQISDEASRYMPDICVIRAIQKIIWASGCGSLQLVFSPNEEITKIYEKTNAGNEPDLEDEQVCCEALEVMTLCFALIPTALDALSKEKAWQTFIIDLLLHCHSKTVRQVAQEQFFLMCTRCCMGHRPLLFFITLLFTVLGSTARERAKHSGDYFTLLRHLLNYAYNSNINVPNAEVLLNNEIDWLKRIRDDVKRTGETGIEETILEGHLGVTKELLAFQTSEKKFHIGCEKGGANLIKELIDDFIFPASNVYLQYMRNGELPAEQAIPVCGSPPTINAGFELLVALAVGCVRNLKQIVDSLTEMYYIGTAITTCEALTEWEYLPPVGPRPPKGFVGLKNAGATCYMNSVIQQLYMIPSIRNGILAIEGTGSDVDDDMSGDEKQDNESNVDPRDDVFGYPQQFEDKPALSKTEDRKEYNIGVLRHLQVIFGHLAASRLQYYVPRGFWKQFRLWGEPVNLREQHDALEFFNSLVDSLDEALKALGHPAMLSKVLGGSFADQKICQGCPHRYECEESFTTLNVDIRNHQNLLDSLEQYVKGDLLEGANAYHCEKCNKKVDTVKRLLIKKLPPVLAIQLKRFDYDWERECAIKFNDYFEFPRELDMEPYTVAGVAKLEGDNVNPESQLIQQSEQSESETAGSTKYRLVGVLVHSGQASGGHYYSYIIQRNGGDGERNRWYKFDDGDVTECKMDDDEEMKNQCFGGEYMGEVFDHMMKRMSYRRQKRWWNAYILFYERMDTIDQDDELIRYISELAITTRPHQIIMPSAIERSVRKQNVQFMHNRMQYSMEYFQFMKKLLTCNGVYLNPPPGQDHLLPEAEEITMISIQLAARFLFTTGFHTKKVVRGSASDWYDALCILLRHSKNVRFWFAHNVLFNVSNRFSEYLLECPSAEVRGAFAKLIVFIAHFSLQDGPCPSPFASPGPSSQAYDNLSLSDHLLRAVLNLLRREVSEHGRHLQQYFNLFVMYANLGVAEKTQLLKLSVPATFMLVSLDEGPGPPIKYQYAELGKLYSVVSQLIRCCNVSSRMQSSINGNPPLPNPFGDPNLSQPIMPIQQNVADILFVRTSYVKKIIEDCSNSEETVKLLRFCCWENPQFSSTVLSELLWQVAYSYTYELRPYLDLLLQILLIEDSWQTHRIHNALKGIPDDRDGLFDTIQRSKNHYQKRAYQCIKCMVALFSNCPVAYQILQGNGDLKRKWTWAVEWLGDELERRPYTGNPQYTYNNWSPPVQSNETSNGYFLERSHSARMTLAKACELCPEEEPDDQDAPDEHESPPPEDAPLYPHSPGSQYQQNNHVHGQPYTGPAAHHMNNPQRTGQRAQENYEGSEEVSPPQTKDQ
Method in brief: (§1)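 HEK293T lysate in Tris/CHAPS/IGEPAL buffer with protease inhibitors (495 µg per sample) was given fragment at 200 µM or vehicle for 3 h, in triplicate. It then received Biotin-Ahx-Ub-VS at 0.5 µM final for 1 h. Labelled DUBs were NeutrAvidin-enriched, digested with LysC and trypsin, and run by diaPASEF LC-MS/MS. Values are average log2 fragment/vehicle ratios by unpaired t-test on global-median-normalised Spectronaut quantities of proteins with ≥2 unique peptides.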

UniProt O00487 = target: UniProt O00487
UniProt O00487, sequence (O00487 whole entry): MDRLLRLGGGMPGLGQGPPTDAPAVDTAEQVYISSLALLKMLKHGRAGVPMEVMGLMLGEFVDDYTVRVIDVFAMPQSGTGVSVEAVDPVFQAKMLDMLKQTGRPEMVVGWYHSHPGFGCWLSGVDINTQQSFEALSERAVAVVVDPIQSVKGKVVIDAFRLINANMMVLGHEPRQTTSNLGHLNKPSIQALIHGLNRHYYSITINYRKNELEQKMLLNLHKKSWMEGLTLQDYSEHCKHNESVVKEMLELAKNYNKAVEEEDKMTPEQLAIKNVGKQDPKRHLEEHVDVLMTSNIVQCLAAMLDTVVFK
Method in brief: as §1

UniProt O00507 = target: UniProt O00507
Method in brief: as §1

UniProt P51784 = target: UniProt P51784
UniProt P51784, sequence (P51784 whole entry): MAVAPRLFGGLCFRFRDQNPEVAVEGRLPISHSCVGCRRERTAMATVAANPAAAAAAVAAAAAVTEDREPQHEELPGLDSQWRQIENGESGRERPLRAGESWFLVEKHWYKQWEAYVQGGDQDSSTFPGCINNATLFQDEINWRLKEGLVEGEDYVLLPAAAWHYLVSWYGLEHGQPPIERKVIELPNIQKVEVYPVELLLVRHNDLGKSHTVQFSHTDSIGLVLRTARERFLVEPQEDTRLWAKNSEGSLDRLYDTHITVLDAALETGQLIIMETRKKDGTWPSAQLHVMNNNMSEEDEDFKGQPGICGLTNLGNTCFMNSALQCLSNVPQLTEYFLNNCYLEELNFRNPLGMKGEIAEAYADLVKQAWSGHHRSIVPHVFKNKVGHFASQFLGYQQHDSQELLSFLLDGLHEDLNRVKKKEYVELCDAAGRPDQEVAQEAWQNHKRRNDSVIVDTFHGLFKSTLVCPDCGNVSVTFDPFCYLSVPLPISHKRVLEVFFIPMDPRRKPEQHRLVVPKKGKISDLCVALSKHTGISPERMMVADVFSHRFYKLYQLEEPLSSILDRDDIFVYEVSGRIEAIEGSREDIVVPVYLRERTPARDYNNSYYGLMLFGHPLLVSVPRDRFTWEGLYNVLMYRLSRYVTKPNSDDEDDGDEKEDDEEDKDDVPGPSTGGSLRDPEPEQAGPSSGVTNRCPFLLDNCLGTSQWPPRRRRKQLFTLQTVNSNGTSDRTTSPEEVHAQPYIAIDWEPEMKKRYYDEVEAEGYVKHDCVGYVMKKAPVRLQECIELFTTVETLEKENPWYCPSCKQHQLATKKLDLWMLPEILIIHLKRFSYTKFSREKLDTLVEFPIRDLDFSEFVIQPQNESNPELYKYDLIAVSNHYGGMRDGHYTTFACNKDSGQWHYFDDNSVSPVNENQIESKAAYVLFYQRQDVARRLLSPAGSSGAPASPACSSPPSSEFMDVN
Method in brief: as §1

UniProt Q5T2D3 = target: T1, UniProt Q5T2D3
T1 sequence (whole entry): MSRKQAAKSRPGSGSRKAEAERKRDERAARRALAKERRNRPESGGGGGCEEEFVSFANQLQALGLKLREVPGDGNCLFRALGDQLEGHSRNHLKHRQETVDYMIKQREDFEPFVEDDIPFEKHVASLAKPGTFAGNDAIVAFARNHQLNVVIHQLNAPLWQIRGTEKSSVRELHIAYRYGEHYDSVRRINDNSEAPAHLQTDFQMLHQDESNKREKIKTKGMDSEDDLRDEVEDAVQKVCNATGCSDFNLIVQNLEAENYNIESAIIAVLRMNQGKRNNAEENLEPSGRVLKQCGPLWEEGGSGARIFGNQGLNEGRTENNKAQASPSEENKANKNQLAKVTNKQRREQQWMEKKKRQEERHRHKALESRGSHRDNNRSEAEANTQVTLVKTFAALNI
Method in brief: as §1

UniProt Q8TE49 = target: T2, UniProt Q8TE49
T2 sequence (whole entry): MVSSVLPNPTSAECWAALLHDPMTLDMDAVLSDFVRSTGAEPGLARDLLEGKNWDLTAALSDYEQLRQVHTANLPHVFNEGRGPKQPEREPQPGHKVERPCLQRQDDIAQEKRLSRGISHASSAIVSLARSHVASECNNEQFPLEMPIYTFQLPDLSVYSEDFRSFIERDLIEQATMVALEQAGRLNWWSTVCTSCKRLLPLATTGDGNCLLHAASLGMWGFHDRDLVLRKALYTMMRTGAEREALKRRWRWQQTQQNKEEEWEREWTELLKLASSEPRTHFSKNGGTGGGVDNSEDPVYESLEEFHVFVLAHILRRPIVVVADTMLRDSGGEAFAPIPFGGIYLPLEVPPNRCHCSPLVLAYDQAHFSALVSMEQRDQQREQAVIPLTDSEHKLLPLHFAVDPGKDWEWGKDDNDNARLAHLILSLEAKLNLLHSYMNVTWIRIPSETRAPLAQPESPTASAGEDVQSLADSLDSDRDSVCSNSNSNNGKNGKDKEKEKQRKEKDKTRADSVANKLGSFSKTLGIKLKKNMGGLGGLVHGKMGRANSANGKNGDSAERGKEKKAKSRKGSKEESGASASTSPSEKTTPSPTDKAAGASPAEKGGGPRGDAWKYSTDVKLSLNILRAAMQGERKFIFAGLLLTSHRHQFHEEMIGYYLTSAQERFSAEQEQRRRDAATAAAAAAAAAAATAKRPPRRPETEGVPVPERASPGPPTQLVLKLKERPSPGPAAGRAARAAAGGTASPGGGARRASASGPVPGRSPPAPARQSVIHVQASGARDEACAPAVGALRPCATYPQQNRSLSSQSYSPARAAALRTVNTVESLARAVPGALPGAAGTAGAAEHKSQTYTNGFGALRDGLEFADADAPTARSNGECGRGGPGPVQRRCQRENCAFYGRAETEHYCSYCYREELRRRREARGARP
Method in brief: as §1

UniProt Q9P2H5 = target: T3, UniProt Q9P2H5
T3 sequence (whole entry): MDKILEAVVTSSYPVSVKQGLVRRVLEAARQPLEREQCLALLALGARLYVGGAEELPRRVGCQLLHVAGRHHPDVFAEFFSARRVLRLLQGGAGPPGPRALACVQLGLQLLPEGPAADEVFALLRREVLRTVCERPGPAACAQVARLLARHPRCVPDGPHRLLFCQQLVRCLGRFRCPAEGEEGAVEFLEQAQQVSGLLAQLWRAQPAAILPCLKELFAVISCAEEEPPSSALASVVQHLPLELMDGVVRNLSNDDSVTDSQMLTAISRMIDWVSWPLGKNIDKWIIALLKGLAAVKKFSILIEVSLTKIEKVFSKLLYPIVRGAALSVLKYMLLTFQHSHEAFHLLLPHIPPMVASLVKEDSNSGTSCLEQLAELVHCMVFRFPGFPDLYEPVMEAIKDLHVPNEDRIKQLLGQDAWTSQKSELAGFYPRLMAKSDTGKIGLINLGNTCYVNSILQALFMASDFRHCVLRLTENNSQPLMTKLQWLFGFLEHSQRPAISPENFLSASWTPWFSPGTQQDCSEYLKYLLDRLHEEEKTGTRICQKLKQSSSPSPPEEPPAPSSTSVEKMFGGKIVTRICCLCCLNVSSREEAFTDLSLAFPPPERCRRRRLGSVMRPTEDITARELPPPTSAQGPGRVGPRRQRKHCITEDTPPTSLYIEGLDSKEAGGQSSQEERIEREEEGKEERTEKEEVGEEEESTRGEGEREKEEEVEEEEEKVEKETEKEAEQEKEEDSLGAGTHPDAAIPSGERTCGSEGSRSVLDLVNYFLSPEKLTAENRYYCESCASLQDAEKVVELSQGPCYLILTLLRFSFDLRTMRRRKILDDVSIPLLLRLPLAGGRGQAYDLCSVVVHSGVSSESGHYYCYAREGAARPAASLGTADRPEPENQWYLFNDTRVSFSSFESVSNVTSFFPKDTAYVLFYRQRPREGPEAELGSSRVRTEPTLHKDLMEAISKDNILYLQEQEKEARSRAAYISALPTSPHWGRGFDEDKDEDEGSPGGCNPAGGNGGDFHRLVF
Method in brief: as §1

UniProt Q9UGI0 = target: T4, UniProt Q9UGI0
T4 sequence (whole entry): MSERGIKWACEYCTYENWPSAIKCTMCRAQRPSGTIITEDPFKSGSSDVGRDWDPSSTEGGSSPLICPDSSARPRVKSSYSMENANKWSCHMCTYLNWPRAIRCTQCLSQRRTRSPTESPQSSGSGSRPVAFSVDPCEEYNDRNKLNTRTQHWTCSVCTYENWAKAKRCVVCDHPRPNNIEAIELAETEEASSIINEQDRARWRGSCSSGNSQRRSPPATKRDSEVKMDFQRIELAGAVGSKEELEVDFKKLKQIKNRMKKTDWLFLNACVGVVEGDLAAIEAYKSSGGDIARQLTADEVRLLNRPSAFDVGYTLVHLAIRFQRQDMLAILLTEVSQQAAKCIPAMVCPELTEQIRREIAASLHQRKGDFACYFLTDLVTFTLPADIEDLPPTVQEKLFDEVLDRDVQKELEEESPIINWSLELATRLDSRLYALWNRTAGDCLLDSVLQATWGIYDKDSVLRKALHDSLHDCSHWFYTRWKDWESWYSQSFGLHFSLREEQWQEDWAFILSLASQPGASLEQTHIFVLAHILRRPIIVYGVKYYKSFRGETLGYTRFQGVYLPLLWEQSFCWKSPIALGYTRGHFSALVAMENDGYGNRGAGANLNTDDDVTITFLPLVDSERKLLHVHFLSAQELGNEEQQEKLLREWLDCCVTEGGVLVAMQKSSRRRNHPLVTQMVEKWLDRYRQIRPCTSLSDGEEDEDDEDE
Method in brief: as §1

YOD1 = target: T5, YOD1 (UniProt Q5VVQ6)
T5 sequence (whole entry): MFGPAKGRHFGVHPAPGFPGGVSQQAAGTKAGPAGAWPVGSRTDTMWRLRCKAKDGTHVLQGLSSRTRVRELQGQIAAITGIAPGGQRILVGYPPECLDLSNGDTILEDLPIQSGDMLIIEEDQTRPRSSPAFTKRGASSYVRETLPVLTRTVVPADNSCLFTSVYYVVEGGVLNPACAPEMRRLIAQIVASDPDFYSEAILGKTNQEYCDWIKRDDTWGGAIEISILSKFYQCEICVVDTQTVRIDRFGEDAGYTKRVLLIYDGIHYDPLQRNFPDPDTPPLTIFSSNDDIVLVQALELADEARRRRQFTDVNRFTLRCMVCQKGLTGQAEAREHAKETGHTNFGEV
Method in brief: as §1

Measured: log2 ratio of Biotin-Ahx-Ub-VS probe labelling

CC(NC(=O)CCl)c1cccc2ccccc12 (centres undefined)
inactive: USP9X -0.285 | UniProt O00487 -0.0949 | UniProt O00507 0.0439 | UniProt P51784 -0.0702 | UniProt Q5T2D3 -0.196 | UniProt Q9P2H5 -0.463 | UniProt Q9UGI0 -0.905 | YOD1 0.0311
active: UniProt Q8TE49 -1.06
